# In ChEMBL document CHEMBL4513216, “Probing the Open Global Health Chemical Diversity Library for Multistage-Active Starting Points for Next-Generation Antimalarials” (ACS Infect Dis, 2020):
# Hit rate of the full screen: of about 65,000 compounds, about 2,100 (3.2%) showed an effect of 50% or more. The median lay at about -52%. The full list was thinned out, with strong results kept by preference.
# Tested on: Plasmodium falciparum
# Experiment: Screen against P. falciparum Asexual Blood Stage (ABS), at 5uM
# Type: functional, Dd2
# Conditions: tested at 5 uM
row,SMILES,INHIBITION [%]
1,COc1c(CNCc2ccnc(N3CCCCC3)c2)c(C)nn1C,-15.8
2,Cc1ncc(CN(C)CC(O)c2cccc(C(F)(F)F)c2)s1 (configuration not stated),54.7
3,O=C(C(CNCc1ccsc1)c1ccccc1)N1CCOCC1 (configuration not stated),63.6
4,O=C(C1CC1)N1C[C@H]2CCCN(S(=O)(=O)c3ccc4c(c3)CCC4)[C@H]2C1,-49.4
5,CCOCC(O)CN1CCN(C(=O)c2ccc(N(C)C)nc2)CC1 (configuration not stated),-72.5
6,Cc1nc(N(C)CCN(C)C)c2cnn(C)c2n1,-71.9
7,CN(CCc1ccccn1)Cc1nccn1Cc1ccccc1,57.9
8,CC(=O)NCCNCc1cn(CCN2CCSCC2)nc1C,-18
9,CNC(=O)c1cn2cc(-c3ccc(F)cc3)n(CC=C(C)C)c(=O)c2n1,39.1
10,Cc1c(C)n(Cc2ccncc2)c2nc3c(c(N)c12)CCCC3,-12.1
11,Cc1cc(Br)ccc1C(=O)NCCN1CCCCCC1,30.2
12,O=S(=O)(Nc1ccc(Oc2ccc3c(c2)OCO3)cc1)N1CCCCC1,-59.9
13,O=C(c1cnco1)N1CCC(Cc2ccc3ncccc3c2)CC1,67.4
14,CCC(=O)N1CCCC1c1ccsc1 (configuration not stated),-72.1
15,CCN1CCC(CNS(=O)(=O)N2CCc3ccccc3C2)C1 (configuration not stated),53.9
16,O=C1N(CCO)CCCC12CCN(Cc1nnc(C3CC3)o1)C2 (configuration not stated),-77.7
17,Cn1cnc(S(=O)(=O)NCCCN2CCCC2)c1Cl,-29.7
18,Cc1nc(N2CCOCC2)nc2c1CN(C(=O)C(C)C)CC2,56.2
19,CCc1ccc(C(=O)N2CC[C@H](Oc3cccnc3C)[C@@H](O)CC2)cc1,-41
20,O=C(c1cccnc1O)N1CCN(Cc2ccccc2F)CC1,-14.3
21,Cc1nnc(NC(=O)C(C)n2ncc(Br)c2C)s1 (configuration not stated),-120
22,Cc1[nH]c2ccccc2c1CCNc1ncnc2c1CCNCC2,-68.4
23,O=C(c1ccoc1)N1CCOC2(COCCN(CC3CC3)C2)C1 (configuration not stated),-17.6

row,SMILES,INHIBITION [%]
1,O=C(NCC(O)c1ccc(Cl)c(F)c1)NC1CC=CC1 (configuration not stated),-14.7
2,Cc1cc2c(=O)n3c(nc2s1)CCN(Cc1[nH]cnc1C)CC3,-96.3
3,CC(C)(C)c1ccc(S(=O)(=O)CCN2CCNC(=O)CC2)cc1,-97.7
4,CCCN1CCC(NC(=O)c2csc(C)c2C)CC1,-48.6
5,Cc1noc(C)c1CC(=O)N1CCCN(C)c2ccc(Cl)cc21,-70.5
6,CN(Cc1ccco1)[C@@H]1CN(Cc2cccnc2)C[C@@H]2CCCO[C@@H]21,29.1
7,Clc1cccc(C(CNCc2cccnc2)N2CCOCC2)c1 (configuration not stated),56.9
8,CCCc1nc2c(c(C)c(C)n2Cc2cccnc2)c(N)c1CC,65
9,NC(=O)C1CCN(C(=O)c2ccc(OCc3cscn3)cc2)CC1,-12.2
10,Cc1c[nH]c(C2CCCN(C(=O)CCc3c(C)n[nH]c3C)C2)n1 (configuration not stated),-98.1
11,CN(C)C(CNS(=O)(=O)c1cc(F)ccc1F)c1cccn1C (configuration not stated),54.6
12,Cc1cc(C)c2cc(CNCc3cccnc3)c3nn(C)c(=O)n3c2c1,31.5
13,Cc1ccc(-c2c(C(=O)NC3CCN(C)CC3)csc2C)cc1,61.9
14,CCOC(=O)CC1(Nc2nc(C)nc3c2cnn3C)CCCCC1,-25.2
15,Cc1ccc2c(c1)CN(C(=O)c1ccncc1)C(CN(C)C)CO2 (configuration not stated),13
16,COc1c(CNCC(O)c2ccccc2)c(C(C)C)nn1C (configuration not stated),0.811
17,O=C1[C@H]2CN(c3ncccn3)C[C@H]2CN1CC1CC1,-51.9
18,Cc1ccc(N2CCC3(CCN(Cc4ccccn4)CC3)CC2)nn1,-21.1
19,c1cnn(CC2CCCN2c2ncnc3ccsc23)c1 (configuration not stated),-122
20,C[C@@H]1CN(C2(C(=O)N3CCSCC3)Cc3ccccc3C2)C[C@H](C)O1,-238
21,CC(C)CN1CCC(NC(=O)c2ccc(F)cc2F)CC1,-150
22,CN(CCO)c1nc(-c2ccccn2)nc2c1CCNC2,-79.2
23,CC(NC(=O)N1CCN(c2cccs2)CC1)c1ccncc1 (configuration not stated),-28.9

row,SMILES,INHIBITION [%]
1,COc1ccc(CCC2CCCCN2)cc1OC (configuration not stated),-112
2,CN(C)CCn1c(=O)n(C)c(=O)c2ccccc21,-7.78
3,CCCN1C[C@@H]2CC[C@H]1CN(Cc1cccc(-n3cccn3)c1)C2,46.5
4,CCS(=O)(=O)N1CCC2(CC1)CN(CC1CCOC1)c1ccccc12 (configuration not stated),23.6
5,CC/C=C(\C)CN1CCC(CNC(=O)c2c[nH]c(=O)c(Cl)c2)C1 (configuration not stated),-7.22
6,CC(C)C(=O)N1CCC2(CC1)COCCN2Cc1ccc(F)cc1,-29.9
7,Cc1nnc2n1CCN(C(=O)C(C)Oc1ccc(C#N)cc1)C2 (configuration not stated),-140
8,COCC(=O)N1CCC2(CCCN(Cc3cc(OC)ccc3F)C2)C1 (configuration not stated),-70
9,Cc1nc(CCNC2CCN(Cc3ccccc3)C2)sc1C (configuration not stated),53.5
10,O=C(C[C@@H]1COC[C@H]2CN(C3CCCC3)C[C@@H]12)N1CCCCO1,-31.2
11,Cc1cc(NC(=O)C(C)N2CCN(c3ccc(C#N)cc3F)CC2)no1 (configuration not stated),-124
12,CN(C)C(=O)c1cnc2n1CCN(Cc1cccnc1)C2,-6.2
13,CSc1nccc(N2CCC3(CCCN(CCc4ccccc4)C3)C2)n1 (configuration not stated),50.1
14,CCOCC1CN(C2CCCC2)Cc2cnn(CC3CCOCC3)c21 (configuration not stated),-1.53
15,CN(Cc1ccccc1)CC(O)Cn1cnc2ccccc2c1=O (configuration not stated),-2.56
16,Cc1ccc(CN2CC[C@@H]3OCCN(Cc4ccncc4)[C@H]3CC2)s1,34.9
17,CNC(=O)c1cn2cc(-c3cccc(Cl)c3)n(CC=C(C)C)c(=O)c2n1,56.6
18,CC(=O)NCCCNCc1ccc(Cl)c2cccnc12,-36.6
19,Cc1ccc(CN2CCC3(CCC3NC(=O)c3ccn(C)c3)CC2)s1 (configuration not stated),55.9
20,O=C(NCc1ccc2c(c1)CCCO2)c1ccc(C2CCNC2)cc1 (configuration not stated),-95.6
21,CC(=O)c1cc(CN2CCCCC2c2nc3cc(F)ccc3[nH]2)cs1 (configuration not stated),12.3
